Measured values taken from ChEMBL document CHEMBL3988442, “University of Dundee, Small-Polar-MMV Screening Library” (2021).
For some of these results: Potency and affinity values are given separately.

Columns and labels:
Parameters in all cases: scale not given: direction of the effect not stated beside the values
[1] = target: Protein translocase subunit SecA (Escherichia coli (strain K12)) (UniProt P10408); test: Assay to Identify E. coli SecA ATPase Inhibitors; assay type: functional; conditions: 30 µM
[2] = target: T1, Ubiquitin-activating enzyme e1, putative (Leishmania donovani (strain BPK282A1)) (UniProt E9BSI1); test: Leishmania donovani Ubiquitin Activating Enzyme (LdE1); assay type: functional; conditions: 30 µM
T1 sequence (whole entry): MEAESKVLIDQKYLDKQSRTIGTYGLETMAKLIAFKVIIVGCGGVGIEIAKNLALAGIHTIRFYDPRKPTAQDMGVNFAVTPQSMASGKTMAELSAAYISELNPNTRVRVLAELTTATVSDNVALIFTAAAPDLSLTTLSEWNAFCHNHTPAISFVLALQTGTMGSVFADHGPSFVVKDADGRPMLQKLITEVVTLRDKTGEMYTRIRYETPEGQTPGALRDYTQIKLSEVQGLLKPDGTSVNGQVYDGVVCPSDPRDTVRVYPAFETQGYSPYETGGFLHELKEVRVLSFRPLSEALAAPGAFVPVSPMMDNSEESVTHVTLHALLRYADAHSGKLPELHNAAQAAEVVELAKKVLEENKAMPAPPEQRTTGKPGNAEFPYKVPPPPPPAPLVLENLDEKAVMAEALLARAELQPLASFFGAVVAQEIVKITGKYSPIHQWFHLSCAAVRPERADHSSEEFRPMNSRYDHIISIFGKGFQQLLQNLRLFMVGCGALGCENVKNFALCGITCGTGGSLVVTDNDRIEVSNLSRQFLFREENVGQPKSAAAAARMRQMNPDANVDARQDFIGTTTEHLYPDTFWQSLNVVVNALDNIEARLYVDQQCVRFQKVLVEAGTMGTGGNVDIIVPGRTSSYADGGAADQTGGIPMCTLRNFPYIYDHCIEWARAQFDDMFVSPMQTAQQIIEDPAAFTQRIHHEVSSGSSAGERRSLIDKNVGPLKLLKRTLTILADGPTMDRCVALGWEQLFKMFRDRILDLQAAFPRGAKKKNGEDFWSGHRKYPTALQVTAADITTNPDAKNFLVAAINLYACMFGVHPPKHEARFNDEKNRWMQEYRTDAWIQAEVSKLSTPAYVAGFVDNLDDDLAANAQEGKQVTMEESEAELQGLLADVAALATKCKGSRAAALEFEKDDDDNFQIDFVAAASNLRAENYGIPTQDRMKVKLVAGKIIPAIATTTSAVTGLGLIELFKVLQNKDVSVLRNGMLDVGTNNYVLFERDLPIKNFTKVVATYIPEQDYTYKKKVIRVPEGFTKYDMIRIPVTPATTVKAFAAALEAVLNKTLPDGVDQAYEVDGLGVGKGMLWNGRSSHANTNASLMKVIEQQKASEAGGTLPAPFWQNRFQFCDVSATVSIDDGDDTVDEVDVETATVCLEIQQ

[3] = target: AMP-activated protein kinase, AMPK (Homo sapiens) (UniProt P54646+O43741+P54619+Q9UGJ0+Q9Y478+Q13131+Q9UGI9); test: AMP-dependent Kinase enzyme assay. An in vitro enzyme assay that detects ADP turnover that is directly proportional to AMPK activity. This uses naive AMPK that is activated during the assay with MK-8722; assay type: functional; conditions: 30 µM
[4] = target: Sialic acid-binding Ig-like lectin 9 (Homo sapiens) (UniProt Q9Y336); test: Hs-Siglec9 ALPHAscreen SOP 20170721; conditions: 10 µM
Trypanosoma cruzi = test: Trypanosoma cruzi phosphomannomutase and mannose-1-phosphate guanylyltransferase assay; assay type: functional; conditions: 10 µM
[5] = target: T2, Arginase-2, mitochondrial (Homo sapiens) (UniProt P78540); test: in vitro enzyme assay to detect the production of urea directly proportional to the activity of Arginase II; assay type: functional; conditions: 33.3 µM; note: in the data most compounds retested in dose-response had high values
T2 sequence (whole entry): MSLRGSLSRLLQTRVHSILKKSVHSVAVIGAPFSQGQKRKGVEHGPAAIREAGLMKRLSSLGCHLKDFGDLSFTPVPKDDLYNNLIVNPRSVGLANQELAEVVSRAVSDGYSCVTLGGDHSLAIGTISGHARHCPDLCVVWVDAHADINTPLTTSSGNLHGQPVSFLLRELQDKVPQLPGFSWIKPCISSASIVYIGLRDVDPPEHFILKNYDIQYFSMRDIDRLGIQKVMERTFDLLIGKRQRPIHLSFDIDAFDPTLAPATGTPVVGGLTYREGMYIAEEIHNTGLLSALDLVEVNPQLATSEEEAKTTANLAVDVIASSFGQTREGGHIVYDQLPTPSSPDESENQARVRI

[6] = target: T3, Proteasome subunit beta (Trypanosoma cruzi) (UniProt O96673); test: Trypanosoma cruzi proteasome chymotrypsin-like activity (TcProtChymo) assay.; note: in the data most compounds retested in dose-response had high values; assay type: functional; conditions: 9.37 µM
T3 sequence (whole entry): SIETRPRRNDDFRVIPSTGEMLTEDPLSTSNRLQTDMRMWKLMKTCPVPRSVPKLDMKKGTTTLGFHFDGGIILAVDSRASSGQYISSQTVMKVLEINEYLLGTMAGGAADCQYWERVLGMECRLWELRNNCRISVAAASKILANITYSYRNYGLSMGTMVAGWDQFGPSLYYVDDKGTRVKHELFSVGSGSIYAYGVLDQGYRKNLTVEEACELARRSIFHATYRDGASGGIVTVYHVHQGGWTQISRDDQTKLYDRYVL

Homo sapiens = species: Homo sapiens; test: To identify inhibition of the IFN signalling (Jak-Stat) pathway via expression of an eGFP reporter gene under the control of an IFN-stimulated response element (ISRE) containing MxA promoter.; assay type: functional; conditions: 30 µM
[7] = target: T4, Tyrosyl-tRNA synthetase, putative (Trypanosoma cruzi (strain CL Brener)) (UniProt Q4DSP6); test: Trypanosoma cruzi tyrosyl tRNA synthetase (TcYRS) _High Tyrosine SOP; assay type: functional; conditions: 30 µM; note: in the data most compounds retested in dose-response had high values
T4 sequence (whole entry): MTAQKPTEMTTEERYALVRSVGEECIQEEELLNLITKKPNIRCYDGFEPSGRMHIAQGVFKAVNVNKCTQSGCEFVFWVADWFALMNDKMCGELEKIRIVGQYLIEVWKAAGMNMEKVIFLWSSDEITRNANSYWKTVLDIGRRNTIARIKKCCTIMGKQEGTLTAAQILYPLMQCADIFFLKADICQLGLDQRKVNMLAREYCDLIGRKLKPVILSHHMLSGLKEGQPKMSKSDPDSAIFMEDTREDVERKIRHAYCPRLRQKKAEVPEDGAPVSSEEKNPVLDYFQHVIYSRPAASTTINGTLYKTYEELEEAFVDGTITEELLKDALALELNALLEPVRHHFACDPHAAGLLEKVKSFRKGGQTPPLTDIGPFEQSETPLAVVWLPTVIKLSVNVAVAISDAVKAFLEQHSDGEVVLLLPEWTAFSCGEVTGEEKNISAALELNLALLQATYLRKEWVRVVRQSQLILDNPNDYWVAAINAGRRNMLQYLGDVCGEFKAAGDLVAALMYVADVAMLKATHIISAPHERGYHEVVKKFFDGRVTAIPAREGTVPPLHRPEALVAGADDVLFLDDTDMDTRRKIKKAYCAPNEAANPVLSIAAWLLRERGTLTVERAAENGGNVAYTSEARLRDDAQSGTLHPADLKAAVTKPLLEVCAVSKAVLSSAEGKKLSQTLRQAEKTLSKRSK

[8] = target: T4, Tyrosyl-tRNA synthetase, putative (Trypanosoma cruzi (strain CL Brener)); test: Trypanosoma cruzi tyrosyl tRNA synthetase (TcYRS) SOP; assay type: functional; conditions: 30 µM
[9] = target: Chromo domain-containing protein 1 (Saccharomyces cerevisiae (strain ATCC 204508 / S288c) (Baker's yeast)) (UniProt P32657); test: ScCHD-1 Enzyme Inhibition Assay; assay type: functional; conditions: 30 µM; note: in the data most compounds retested in dose-response had high values
Chain of Chromo domain-containing protein 1 (Saccharomyces cerevisiae (strain ATCC 204508 / S288c) (Baker's yeast)) (P32657 whole entry, the tested form may be a part): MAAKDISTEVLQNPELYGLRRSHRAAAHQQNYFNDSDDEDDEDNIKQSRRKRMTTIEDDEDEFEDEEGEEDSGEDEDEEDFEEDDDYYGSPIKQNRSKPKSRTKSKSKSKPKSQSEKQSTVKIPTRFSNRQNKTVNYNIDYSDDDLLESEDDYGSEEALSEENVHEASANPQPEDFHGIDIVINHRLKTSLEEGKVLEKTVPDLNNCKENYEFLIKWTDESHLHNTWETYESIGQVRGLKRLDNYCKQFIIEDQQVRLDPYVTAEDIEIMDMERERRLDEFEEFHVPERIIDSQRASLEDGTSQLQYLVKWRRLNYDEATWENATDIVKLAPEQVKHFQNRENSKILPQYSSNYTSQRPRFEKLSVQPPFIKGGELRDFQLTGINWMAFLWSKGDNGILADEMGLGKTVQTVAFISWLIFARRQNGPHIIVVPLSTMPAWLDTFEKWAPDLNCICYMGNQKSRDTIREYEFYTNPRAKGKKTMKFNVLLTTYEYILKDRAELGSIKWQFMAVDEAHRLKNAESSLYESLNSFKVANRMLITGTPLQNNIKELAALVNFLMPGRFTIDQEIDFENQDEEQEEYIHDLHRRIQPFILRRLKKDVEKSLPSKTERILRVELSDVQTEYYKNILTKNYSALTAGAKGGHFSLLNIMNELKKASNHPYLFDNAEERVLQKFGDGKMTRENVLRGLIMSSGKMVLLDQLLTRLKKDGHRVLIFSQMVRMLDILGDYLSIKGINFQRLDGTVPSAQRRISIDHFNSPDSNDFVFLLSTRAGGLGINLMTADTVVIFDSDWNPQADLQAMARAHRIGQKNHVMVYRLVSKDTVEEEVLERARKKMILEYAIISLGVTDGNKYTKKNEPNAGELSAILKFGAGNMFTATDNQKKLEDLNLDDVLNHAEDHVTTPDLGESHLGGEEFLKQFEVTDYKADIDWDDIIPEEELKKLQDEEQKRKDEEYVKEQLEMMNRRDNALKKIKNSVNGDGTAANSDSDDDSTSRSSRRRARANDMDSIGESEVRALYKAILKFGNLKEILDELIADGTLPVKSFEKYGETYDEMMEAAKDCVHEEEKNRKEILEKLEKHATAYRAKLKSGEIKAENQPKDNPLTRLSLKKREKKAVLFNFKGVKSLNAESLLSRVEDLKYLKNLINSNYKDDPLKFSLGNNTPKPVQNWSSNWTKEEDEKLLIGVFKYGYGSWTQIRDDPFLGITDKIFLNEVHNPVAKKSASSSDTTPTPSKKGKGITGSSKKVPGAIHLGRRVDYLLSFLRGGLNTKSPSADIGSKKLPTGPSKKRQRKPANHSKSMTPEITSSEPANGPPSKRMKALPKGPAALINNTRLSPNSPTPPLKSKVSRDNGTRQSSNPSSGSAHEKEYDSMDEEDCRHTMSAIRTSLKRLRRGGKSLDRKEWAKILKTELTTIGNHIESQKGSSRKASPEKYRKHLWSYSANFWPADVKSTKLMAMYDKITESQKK

Chain of Protein translocase subunit SecA (Escherichia coli (strain K12)) (P10408 whole entry): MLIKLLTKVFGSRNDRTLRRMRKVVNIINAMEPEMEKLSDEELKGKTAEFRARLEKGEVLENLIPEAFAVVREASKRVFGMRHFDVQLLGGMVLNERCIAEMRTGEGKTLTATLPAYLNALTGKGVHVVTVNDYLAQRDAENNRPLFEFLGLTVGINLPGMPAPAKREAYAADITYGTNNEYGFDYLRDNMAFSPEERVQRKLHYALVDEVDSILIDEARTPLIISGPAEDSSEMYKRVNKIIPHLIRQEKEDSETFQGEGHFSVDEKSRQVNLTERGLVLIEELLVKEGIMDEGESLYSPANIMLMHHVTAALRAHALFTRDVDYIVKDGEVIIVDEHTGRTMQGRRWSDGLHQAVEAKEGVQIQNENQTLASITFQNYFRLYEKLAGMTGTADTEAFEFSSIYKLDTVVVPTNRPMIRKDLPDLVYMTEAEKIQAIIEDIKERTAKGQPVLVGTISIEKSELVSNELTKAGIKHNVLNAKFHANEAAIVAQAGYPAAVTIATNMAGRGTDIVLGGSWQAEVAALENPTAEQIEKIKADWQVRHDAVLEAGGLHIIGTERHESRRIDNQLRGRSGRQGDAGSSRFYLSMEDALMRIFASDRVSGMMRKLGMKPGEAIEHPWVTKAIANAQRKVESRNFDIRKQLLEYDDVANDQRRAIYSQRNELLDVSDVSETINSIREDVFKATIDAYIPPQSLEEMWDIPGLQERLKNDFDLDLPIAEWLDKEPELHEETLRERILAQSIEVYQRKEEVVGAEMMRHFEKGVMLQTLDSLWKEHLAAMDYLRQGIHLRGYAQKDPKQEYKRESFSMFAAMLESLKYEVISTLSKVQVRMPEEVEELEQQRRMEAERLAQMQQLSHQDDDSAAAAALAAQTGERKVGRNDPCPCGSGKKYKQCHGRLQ
Chain of Sialic acid-binding Ig-like lectin 9 (Homo sapiens) (Q9Y336 whole entry): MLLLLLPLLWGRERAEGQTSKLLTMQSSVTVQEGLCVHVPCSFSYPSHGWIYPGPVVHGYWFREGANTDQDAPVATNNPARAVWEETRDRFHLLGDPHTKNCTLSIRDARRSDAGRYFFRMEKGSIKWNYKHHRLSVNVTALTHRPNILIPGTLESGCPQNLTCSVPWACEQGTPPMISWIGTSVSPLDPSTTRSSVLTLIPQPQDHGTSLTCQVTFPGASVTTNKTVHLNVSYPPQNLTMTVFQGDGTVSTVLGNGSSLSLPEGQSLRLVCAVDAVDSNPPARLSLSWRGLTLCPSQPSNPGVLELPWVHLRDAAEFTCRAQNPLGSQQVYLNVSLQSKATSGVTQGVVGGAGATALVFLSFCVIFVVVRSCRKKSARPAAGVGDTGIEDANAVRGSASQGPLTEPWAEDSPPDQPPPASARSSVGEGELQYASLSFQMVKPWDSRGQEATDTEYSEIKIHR

SMILES	Percent Effect [1] [%]	Percent Effect [2] [%]	Percent Effect [3] [%]	Percent Effect [4] [%]	Percent Effect (Trypanosoma cruzi) [%]	Percent Effect [5] [%]	Percent Effect [6] [%]	Percent Effect (Homo sapiens) [%]	Percent Effect [7] [%]	Percent Effect [8] [%]	Percent Effect [9] [%]
O=C(c1ccco1)N1CCC2(CCOC2)C1 (configuration not stated)	-0.538	12	-4.74	-1.73	-2.16	3.35	20.1	-9.81	1.06	7.69	-7.58
Cn1ccnc1-c1cccc(NC(=O)NCCCO)c1	-0.628	6.94	-4.42	2.52	0.875	19.4	11.8	15.7	5.26	7.69	-4.21
Cc1nc(C)c(CC(=O)Nc2nnc(C)s2)c(=O)[nH]1	-0.0632	-13.2	-1.32	2.92	2.82	1.15	7.85	0.477	4.41	21.9	-10.9
CCOCC1CN(Cc2ccoc2)Cc2nn(CC3CC3)cc21 (configuration not stated)	-7.41	-2.7	4.81	-1.13	-3.52	0	3.3	5.53	-7.92	6.1	0.75
COc1cc2ncn(CC(=O)NCCCN(C)C)c(=O)c2cc1OC	-1.85	1.33	-1.58	0.564	-8.84	-3.35	7.76	-4.68	4.23	-53.9	-7.79
CC(C)c1nc(C2CCCN2C(=O)c2nccnc2N)no1 (configuration not stated)	-6.3	16.2	-11	23.1	4.18	-4.99	6.1	12.1	6.93	23.2	-5.79
CCOCc1cccc(S(=O)(=O)N2CCSCC2)c1	-3.9	1.33	4.84	4.89	-6.09	0.88	7.58	5.82	4.23	-2.56	-3.83
c1ccc(CCN2CCOC(Cn3cccn3)C2)nc1 (configuration not stated)	-6.2	5.2	-1.28	6.84	7.54	1.05	3.15	5.5	3.81	11.8	-7.53
Cc1nnc(N2CC[C@H]3C[C@@H](C(=O)NC4CCCC4)O[C@H]3C2)s1	-5.67	0	11.8	-3.34	-1.66	1.59	0.738	10.7	-1.08	7.69	8.63
CC(=O)N(Cc1noc(C2CC2)n1)C1CCN(Cc2cccnc2)C1 (configuration not stated)	-2.68	13.5	-6.59	0.785	-1.76	-0.185	2.51	12.5	4.95	18.3	-7.09
Cc1ccc(CN2CCc3ncnc(-c4cccnc4)c3CC2)o1	-3.48	-2.67	0.55	8.87	-0.772	-5.91	8.72	-10.7	2.08	0	-3.74
COc1cnc(C2(O)CCN(C(=O)c3ccncc3)CC2)c(OC)n1	-4.14	4.05	8.66	2.87	2.77	-1.16	3.74	8.85	2.15	9.09	-11.8
CCc1noc(C2CCCCN2C(=O)c2nnc3ccccc3n2)n1 (configuration not stated)	-4.1	9.33	-3.18	-0.0891	3.54	-7.57	14.6	-16.9	11.6	17.9	-14.2
Fc1ccc(-c2nnc(CN3CCCC3Cn3cncn3)o2)cc1 (configuration not stated)	-1.9	5.2	-0.239	9.41	6.93	0.712	7.26	-14.3	4.85	19.5	-10.5
COc1cc(C)nc(N2CCN(C(=O)c3ccc[nH]3)CC2)n1	-5.18	10.8	-2.76	14.9	3.68	-5.21	4.14	17.1	1.48	6.17	-10.1
Cc1ncccc1OC1(C(=O)NCCCN2CCOCC2)CCNCC1	-0.6	5.41	-5.62	-0.0436	-5.02	1.43	11.2	11	6.88	9.76	-2.8
COc1ccc(OCc2nc(C(=O)N3CC(O)C3)co2)cc1	-5.91	5.41	4.37	4.07	1.74	1.43	3.28	2.54	4.76	2.44	-0.668
